# Source: PubChem BioAssay (EPA / NIEHS)
# Inconclusive results are not listed. Activity calls are given as the source filed them. How the source made its calls: active means hit-call score of the fitted dose curve at least 0.9, where 1 is the maximum; inconclusive means response in the unintended direction; inactive means score below 0.9.
# Legend:
# [1] = system: guinea pig Leukotriene B4 Receptor (LTB4), gene 100379538; assay: NVS_GPCR_gLTB4: NovaScreen (NVS) G Protein-Coupled Receptor Assay for guinea pig Leukotriene B4 Receptor (LTB4) (AID 2283247)
# Method in brief: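 Membranes from guinea pig spleen incubated 2 h with radioligand and compound; bound counts measured by filtration and scintillation. Screened first at 25 uM in duplicate, then actives titrated to a 50 uM top concentration relative to DMSO.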
# [2] = target: human Serotonin, 5-Hydroxytryptamine Receptor 2A (5HT2A), HTR2A (gene 3356) (UniProt P28223); assay: NVS_GPCR_h5HT2A: NovaScreen (NVS) G Protein-Coupled Receptor Assay for human Serotonin, 5-Hydroxytryptamine Receptor 2A (5HT2A) (AID 2283249)
# Method in brief: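 Radioligand displacement on human cortex tissue extract, counted by filtration and scintillation 1.5 h post-dosing. Initial single-concentration screen at 25 uM in duplicate, concentration series in follow-up; DMSO as baseline.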
# [3] = target: human Adrenergic, Alpha 2c Receptor (Adra2C), ADRA2C (gene 152) (UniProt P18825); assay: NVS_GPCR_hAdra2C: NovaScreen (NVS) G Protein-Coupled Receptor Assay for human Adrenergic, Alpha 2c Receptor (Adra2C) (AID 2283259)
# Method in brief: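 Screened first in duplicate at 25 uM, with actives then run as concentration series. Membranes from Sf9 cells were exposed for 1 h, and displacement of radioligand was counted after filtration, using DMSO as baseline.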
# [4] = target: human Serotonin, 5-Hydroxytryptamine Receptor 7 (5HT7), HTR7 (gene 3363) (UniProt P34969); assay: NVS_GPCR_h5HT7: NovaScreen (NVS) G Protein-Coupled Receptor Assay for human Serotonin, 5-Hydroxytryptamine Receptor 7 (5HT7) (AID 2283255);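 further: hits reduce specific radioligand binding relative to DMSO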
# Method in brief: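 Filter-bound radioactivity counted after 1 h, with loss of specific radioligand binding fitted against DMSO. Membrane protein came from CHO cells expressing human 5HT7. Chemicals were tested first at 25 uM in duplicate, then in concentration series if active.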
# [5] = target: human Adrenergic, Beta 3 Receptor (Adrb3), ADRB3 (gene 155) (UniProt P13945); assay: NVS_GPCR_hAdrb3: NovaScreen (NVS) G Protein-Coupled Receptor Assay for human Adrenergic, Beta 3 Receptor (Adrb3) (AID 2283262)
# Method in brief: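 A cell-free filter binding assay read by scintillation counting, with displacement of a specific radioligand measured after 1 hour. The receptor source was SK-N-MC extracts (cells pretreated with isoproterenol and 8-bromo-cAMP). Compounds were first tested at 25 uM in duplicate and then in concentration series.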
# [6] = system: bovine Histamine 1 Receptor (H1), gene 281231; assay: NVS_GPCR_bH1: NovaScreen (NVS) G Protein-Coupled Receptor Assay for bovine Histamine 1 Receptor (H1) (AID 2283246)
# Method in brief: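 Hits from a 25 uM duplicate primary screen were retested in concentration series (top 50 uM); binding measured as scintillation-counted displacement of radioligand from bovine cerebellar membranes after 1 h, normalised to DMSO.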
# [7] = system: guinea pig Muscarinic, Peripheral (Mperiperal) Receptor, Non-selective Binding, gene 100379235; assay: NVS_GPCR_gMPeripheral_NonSelective: NovaScreen (NVS) G Protein-Coupled Receptor Assay for guinea pig Muscarinic, Peripheral (Mperiperal) Receptor, Non-selective Binding (AID 2283250)
# Method in brief: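 Screened in duplicate at 25 uM, hits retested in concentration series to 50 uM max, using bladder membrane radioligand displacement from guinea pig. Filtration and scintillation counting 1 h post-dose, fitted relative to DMSO.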
# [8] = target: guinea pig Opioid, Kappa 1 Receptor (OpiateK), OPRK1 (gene 100135587) (UniProt P41144); assay: NVS_GPCR_gOpiateK: NovaScreen (NVS) G Protein-Coupled Receptor Assay for guinea pig Opioid, Kappa 1 Receptor (OpiateK) (AID 2283252);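 further: active means reduced radioligand binding relative to DMSO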
# Method in brief: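 Radioligand binding to kappa opioid receptor in guinea pig cerebellar membranes, read by filtration and scintillation at 2 h. Compounds first tested in duplicate at 25 uM, then actives in concentration series; signal loss fitted against DMSO.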
# [9] = target: human Adrenergic, Alpha 2A Receptor (Adra2A), ADRA2A (gene 150) (UniProt P08913); assay: NVS_GPCR_hAdra2A: NovaScreen (NVS) G Protein-Coupled Receptor Assay for human Adrenergic, Alpha 2A Receptor (Adra2A) (AID 2283257)
# Method in brief: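 Displacement of a specific radioligand from HT29 membrane protein was counted by filter scintillation after 1 h. Compounds were screened in duplicate at 25 uM, and actives were retested in concentration series. Fitting was positive-direction against DMSO.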
# [10] = target: human Dopamine Receptor D2 (DRD2), DRD2 (gene 1813) (UniProt P14416); assay: NVS_GPCR_hDRD2s: NovaScreen (NVS) G Protein-Coupled Receptor Assay for human Dopamine Receptor D2 (DRD2) (AID 2283266)
# Method in brief: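 Test compound (25 uM, duplicate in the primary screen; concentration series at follow-up) competed with radioligand for human DRD2 in CHO-derived membrane protein. Filter-based scintillation counting was done 1.5 hours after dosing, with loss of signal analysed against DMSO.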
# [11] = target: human Dopamine Receptor D4.4 (DRD4.4), DRD4 (gene 1815) (UniProt P21917); assay: NVS_GPCR_hDRD4.4: NovaScreen (NVS) G Protein-Coupled Receptor Assay for human Dopamine Receptor D4.4 (DRD4.4) (AID 2283264)
# Method in brief: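 Filter-binding assay with a tritiated or iodinated ligand, cell-free receptor prepared from CHO, 1 hour. Loss of bound radioactivity versus DMSO; single 25 uM duplicate screen, then concentration-response for actives.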
# [12] = target: human Endothelin Receptor Type A (ETA), EDNRA (gene 1909) (UniProt P25101); assay: NVS_GPCR_hETA: NovaScreen (NVS) G Protein-Coupled Receptor Assay for human Endothelin Receptor Type A (ETA) (AID 2283265)
# Method in brief: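 Binding of radioligand to membrane protein extracted from SH-SY5Y cells was read by filtration and scintillation after 3 h. Compounds were screened at 25 uM in duplicate, with hits followed up in singleton concentration series to 50 uM.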
# [13] = target: human Serotonin, 5-Hydroxytryptamine Receptor 6 (5HT6), HTR6 (gene 3362) (UniProt P50406); assay: NVS_GPCR_h5HT6: NovaScreen (NVS) G Protein-Coupled Receptor Assay for human Serotonin, 5-Hydroxytryptamine Receptor 6 (5HT6) (AID 2283253)
# Method in brief: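 Filter scintillation counting of radioligand displacement from HEK293-expressed 5HT6, 1 hour post-dose, with loss of signal relative to DMSO. Single 25 uM duplicates first, with concentration series for confirmation.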
# [14] = target: human Adenosine A1 Receptor (AdoRA1), ADORA1 (gene 134) (UniProt P30542); assay: NVS_GPCR_hAdoRA1: NovaScreen (NVS) G Protein-Coupled Receptor Assay for human Adenosine A1 Receptor (AdoRA1) (AID 2283254)
# Method in brief: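 Hum. cortical membranes + radioligand, cmpd 1 h; filtration, scintillation count. Readout = decrease vs DMSO. Primary 25 uM dup; hits → conc. series.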
# Chain of human Serotonin, 5-Hydroxytryptamine Receptor 7 (5HT7), HTR7 (gene 3363) (P34969 whole entry, looked up): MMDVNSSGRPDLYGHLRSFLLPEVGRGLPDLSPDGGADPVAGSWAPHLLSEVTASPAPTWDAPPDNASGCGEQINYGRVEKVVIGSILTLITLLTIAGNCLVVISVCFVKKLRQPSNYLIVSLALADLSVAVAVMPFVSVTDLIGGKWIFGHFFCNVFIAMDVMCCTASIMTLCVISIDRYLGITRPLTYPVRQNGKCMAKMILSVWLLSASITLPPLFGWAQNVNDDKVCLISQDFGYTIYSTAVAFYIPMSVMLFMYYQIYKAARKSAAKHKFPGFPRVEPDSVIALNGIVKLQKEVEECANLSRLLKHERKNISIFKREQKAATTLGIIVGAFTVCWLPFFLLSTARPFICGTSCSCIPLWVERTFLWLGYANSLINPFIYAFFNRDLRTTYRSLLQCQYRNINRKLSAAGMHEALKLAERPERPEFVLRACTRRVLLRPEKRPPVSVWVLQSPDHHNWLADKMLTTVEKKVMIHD
# Chain of human Adrenergic, Alpha 2A Receptor (Adra2A), ADRA2A (gene 150) (P08913 whole entry, looked up): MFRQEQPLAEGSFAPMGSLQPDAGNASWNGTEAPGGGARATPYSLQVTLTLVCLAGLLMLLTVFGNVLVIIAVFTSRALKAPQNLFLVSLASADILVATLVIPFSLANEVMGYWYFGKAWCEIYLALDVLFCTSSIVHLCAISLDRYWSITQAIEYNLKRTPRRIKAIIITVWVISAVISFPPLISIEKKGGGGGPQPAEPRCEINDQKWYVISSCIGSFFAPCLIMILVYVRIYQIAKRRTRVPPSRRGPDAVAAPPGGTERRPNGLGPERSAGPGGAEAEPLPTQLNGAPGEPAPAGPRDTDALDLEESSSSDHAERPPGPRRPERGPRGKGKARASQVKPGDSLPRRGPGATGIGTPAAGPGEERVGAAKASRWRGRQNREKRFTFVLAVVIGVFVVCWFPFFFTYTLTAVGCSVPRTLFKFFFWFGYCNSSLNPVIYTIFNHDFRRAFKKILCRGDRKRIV
# Chain of guinea pig Opioid, Kappa 1 Receptor (OpiateK), OPRK1 (gene 100135587) (P41144 whole entry, looked up): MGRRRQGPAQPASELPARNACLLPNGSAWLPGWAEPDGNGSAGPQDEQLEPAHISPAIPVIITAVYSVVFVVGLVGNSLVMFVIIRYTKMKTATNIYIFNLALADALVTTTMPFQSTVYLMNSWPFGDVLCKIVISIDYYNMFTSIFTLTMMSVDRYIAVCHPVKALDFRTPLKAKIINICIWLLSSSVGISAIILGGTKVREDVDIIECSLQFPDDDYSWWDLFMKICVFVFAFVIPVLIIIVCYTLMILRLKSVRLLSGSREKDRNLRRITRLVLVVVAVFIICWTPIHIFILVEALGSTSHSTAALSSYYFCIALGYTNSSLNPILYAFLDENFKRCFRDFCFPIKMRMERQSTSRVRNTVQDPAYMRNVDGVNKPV
# Chain of human Endothelin Receptor Type A (ETA), EDNRA (gene 1909) (P25101 whole entry, looked up): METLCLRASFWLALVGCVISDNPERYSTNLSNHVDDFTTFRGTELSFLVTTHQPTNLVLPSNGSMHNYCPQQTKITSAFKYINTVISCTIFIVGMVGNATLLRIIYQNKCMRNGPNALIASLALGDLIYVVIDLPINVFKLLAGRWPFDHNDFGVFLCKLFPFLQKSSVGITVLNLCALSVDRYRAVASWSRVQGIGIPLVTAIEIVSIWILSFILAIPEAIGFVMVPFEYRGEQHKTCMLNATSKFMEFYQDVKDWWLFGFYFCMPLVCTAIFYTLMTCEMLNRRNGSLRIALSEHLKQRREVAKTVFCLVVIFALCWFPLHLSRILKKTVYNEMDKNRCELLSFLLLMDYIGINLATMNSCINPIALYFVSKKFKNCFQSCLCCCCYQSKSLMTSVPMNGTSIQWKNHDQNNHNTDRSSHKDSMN
# Chain of human Serotonin, 5-Hydroxytryptamine Receptor 2A (5HT2A), HTR2A (gene 3356) (P28223 whole entry, looked up): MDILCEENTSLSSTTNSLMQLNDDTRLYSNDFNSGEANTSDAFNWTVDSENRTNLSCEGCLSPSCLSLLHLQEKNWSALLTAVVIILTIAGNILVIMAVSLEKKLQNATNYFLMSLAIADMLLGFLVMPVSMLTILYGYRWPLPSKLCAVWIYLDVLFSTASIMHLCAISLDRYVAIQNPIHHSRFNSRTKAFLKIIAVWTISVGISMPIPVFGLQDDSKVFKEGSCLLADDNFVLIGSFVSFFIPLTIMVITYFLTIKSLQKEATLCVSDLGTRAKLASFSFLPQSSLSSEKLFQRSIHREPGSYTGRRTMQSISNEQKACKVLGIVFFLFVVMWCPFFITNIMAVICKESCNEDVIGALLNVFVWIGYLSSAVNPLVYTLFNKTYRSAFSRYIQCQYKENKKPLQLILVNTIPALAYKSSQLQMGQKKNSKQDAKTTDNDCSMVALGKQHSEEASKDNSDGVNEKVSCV
# Chain of human Adrenergic, Alpha 2c Receptor (Adra2C), ADRA2C (gene 152) (P18825 whole entry, looked up): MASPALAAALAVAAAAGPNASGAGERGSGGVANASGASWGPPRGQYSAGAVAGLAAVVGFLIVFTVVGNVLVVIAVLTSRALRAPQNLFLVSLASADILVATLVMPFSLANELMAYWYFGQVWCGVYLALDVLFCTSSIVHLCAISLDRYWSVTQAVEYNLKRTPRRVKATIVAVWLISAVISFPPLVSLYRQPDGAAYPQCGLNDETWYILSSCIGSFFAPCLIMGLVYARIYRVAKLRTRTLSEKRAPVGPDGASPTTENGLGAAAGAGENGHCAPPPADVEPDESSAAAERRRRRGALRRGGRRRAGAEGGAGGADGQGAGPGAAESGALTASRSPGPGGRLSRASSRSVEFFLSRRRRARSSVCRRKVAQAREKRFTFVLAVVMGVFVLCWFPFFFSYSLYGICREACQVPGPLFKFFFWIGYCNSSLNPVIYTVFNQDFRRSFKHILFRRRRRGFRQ
# Chain of human Dopamine Receptor D2 (DRD2), DRD2 (gene 1813) (P14416 whole entry, looked up): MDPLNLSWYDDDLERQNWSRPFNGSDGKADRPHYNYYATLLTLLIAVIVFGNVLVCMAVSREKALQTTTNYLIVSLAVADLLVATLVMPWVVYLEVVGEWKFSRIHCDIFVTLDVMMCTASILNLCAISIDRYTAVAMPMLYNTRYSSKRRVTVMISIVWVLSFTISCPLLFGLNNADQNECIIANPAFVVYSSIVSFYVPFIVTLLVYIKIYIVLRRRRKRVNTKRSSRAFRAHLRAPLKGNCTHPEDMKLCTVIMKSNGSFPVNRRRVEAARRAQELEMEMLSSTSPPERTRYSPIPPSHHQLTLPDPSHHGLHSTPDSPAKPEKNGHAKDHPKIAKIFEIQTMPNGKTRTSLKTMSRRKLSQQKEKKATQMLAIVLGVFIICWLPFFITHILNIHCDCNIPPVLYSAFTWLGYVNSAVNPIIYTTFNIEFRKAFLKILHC
# Chain of human Serotonin, 5-Hydroxytryptamine Receptor 6 (5HT6), HTR6 (gene 3362) (P50406 whole entry, looked up): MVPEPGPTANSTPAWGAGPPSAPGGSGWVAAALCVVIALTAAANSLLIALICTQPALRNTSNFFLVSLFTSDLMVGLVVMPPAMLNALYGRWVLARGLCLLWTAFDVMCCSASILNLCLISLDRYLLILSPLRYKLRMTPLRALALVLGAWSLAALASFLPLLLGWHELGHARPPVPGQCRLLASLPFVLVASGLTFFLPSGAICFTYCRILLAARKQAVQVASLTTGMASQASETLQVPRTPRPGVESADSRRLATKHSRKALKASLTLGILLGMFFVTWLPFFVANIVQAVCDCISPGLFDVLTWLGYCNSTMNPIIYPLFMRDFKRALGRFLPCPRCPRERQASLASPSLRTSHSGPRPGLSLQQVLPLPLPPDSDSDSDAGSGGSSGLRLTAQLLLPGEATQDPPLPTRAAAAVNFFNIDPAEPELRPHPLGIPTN
# Chain of human Dopamine Receptor D4.4 (DRD4.4), DRD4 (gene 1815) (P21917 whole entry, looked up): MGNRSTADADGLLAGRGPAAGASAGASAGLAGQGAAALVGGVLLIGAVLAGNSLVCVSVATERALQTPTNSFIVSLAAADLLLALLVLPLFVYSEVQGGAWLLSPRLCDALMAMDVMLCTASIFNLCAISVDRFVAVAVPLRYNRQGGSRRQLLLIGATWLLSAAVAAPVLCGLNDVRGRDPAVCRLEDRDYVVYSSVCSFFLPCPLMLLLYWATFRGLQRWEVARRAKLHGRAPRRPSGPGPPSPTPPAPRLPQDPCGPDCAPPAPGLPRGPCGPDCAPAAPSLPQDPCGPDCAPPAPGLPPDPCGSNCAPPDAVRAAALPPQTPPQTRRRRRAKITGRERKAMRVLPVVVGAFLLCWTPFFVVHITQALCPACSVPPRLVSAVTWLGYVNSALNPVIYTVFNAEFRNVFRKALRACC
# Chain of human Adenosine A1 Receptor (AdoRA1), ADORA1 (gene 134) (P30542 whole entry, looked up): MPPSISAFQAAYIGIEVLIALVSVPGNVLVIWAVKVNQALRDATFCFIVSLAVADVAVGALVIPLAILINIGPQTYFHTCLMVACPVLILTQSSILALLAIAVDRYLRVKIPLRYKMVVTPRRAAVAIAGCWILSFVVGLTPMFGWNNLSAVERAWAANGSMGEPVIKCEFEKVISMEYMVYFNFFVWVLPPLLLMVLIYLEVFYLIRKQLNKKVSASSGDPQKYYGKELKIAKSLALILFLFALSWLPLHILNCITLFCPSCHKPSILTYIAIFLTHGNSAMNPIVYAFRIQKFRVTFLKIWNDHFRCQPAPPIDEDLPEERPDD
# Chain of human Adrenergic, Beta 3 Receptor (Adrb3), ADRB3 (gene 155) (P13945 whole entry, looked up): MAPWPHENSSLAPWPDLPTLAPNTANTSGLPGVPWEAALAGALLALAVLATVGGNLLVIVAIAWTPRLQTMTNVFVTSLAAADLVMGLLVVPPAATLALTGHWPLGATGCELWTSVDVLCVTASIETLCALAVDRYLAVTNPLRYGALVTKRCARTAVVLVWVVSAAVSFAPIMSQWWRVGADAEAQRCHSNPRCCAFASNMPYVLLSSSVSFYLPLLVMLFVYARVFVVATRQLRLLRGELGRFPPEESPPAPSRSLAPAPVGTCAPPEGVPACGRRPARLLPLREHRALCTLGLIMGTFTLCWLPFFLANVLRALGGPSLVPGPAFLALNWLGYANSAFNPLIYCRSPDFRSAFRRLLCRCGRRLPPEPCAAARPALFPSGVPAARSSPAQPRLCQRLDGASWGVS
smiles,measurement,setting,value
O=C(CCCCCCCCc1cccnc1)N1CCC(C=C(c2ccccc2)c2ccccc2)CC1,outcome,[1],inactive
same,outcome,[2],inactive
O=C(OC[C@H]1O[C@@H](OC(=O)c2cc(O)c(O)c(OC(=O)c3cc(O)c(O)c(O)c3)c2)[C@H](OC(=O)c2cc(O)c(O)c(OC(=O)c3cc(O)c(O)c(O)c3)c2)[C@@H](OC(=O)c2cc(O)c(O)c(OC(=O)c3cc(O)c(O)c(O)c3)c2)[C@@H]1OC(=O)c1cc(O)c(O)c(OC(=O)c2cc(O)c(O)c(O)c2)c1)c1cc(O)c(O)c(OC(=O)c2cc(O)c(O)c(O)c2)c1,outcome,[1],inactive
same,outcome,[3],inactive
O=C(O)CCN(C1(C(=O)NO)CCCC1)S(=O)(=O)c1ccc(Oc2ccc(F)cc2)cc1,AC50,[1],0.951 µM (active)
CC(=O)OCCC(C)C,outcome,[4],inactive
CC(C)CC(C)(O)C#CC(C)(O)CC(C)C (stereo unspecified),outcome,[5],inactive
CCCN(C1CCN(C(=O)C2CCNCC2)CC1)[C@@H]1CCc2ccc(OC)cc2C1,AC50,[6],11.6 µM (active)
same,AC50,[1],9.93 µM (active)
same,AC50,[7],0.00229 µM (active)
same,AC50,[8],7.41 µM (active)
same,AC50,[4],9.11 µM (active)
same,AC50,[9],17.4 µM (active)
same,AC50,[10],18.8 µM (active)
O=c1[nH]c2ccc(S(=O)CCN3CCC(Cc4ccc(F)cc4)CC3)cc2o1 (stereo unspecified),AC50,[6],3.91 µM (active)
same,AC50,[2],2.59 µM (active)
same,outcome,[8],inactive
same,AC50,[4],0.534 µM (active)
same,AC50,[9],0.837 µM (active)
same,AC50,[3],1.96 µM (active)
same,AC50,[11],2.51 µM (active)
same,AC50,[10],13.5 µM (active)
O=C(NS(=O)(=O)/C=C/c1ccccc1)c1ccc(F)cc1Cl,AC50,[1],12.4 µM (active)
CC[C@H](C)C(=O)O[C@H]1C[C@@H](C)C=C2C=C[C@H](C)[C@H](CC[C@@H]3C[C@@H](O)CC(=O)O3)[C@H]21,outcome,[12],inactive
O=C(O)CC(O)C(=O)O (stereo unspecified),outcome,[8],inactive
same,outcome,[9],inactive
COc1ccc2sc(C(=O)Nc3nnn[nH]3)c(OC(C)C)c2c1,outcome,[1],inactive
O=P(OC(CCl)CCl)(OC(CCl)CCl)OC(CCl)CCl,outcome,[13],inactive
Cc1c(-c2cccnc2)c2ccccc2n1CCCCC(=O)O,AC50,[8],14.7 µM (active)
On1ccccc1=S,AC50,[8],10.4 µM (active)
Nc1ccc(Nc2ccccc2)cc1,outcome,[7],inactive
same,AC50,[8],20.6 µM (active)
same,outcome,[14],inactive
same,AC50,[4],7.22 µM (active)
same,AC50,[9],9.06 µM (active)
same,AC50,[12],6.53 µM (active)
